“And” between values parts separate entries of the source, which are not always exact repeats. Equal values may be shown once. Screen size: about 5,500 compounds; about 2,000 (36%) were called active. Another 18% or so got no clear call; they are omitted. No stated cut-off is given here; in the data, active means normalized growth mostly below about 0.91 (no sharp cut-off); inconclusive means no clear call, values can overlap the other calls; inactive means mostly above about 0.92. This is one part of the list.
Assay: chemical genetic growth profiling, strain panel (AID 1159580);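 further: tested at 20 µM; growth read once vehicle control cultures reached saturation at 30 °C; 1 = growth at the plate median or of vehicle wells; lower values mean less growth of the strain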
Conditions: S. cerevisiae deletion strains, growth OD

Measured: normalized growth

CCCOc1ccc2nc(NC(=O)OC)[nH]c2c1
inactive: locus YAL021C, strain ccr4, active compounds read low 1.03 | locus YAL026C, strain drs2, active compounds read low 1.02 | locus YAL030W, strain snc1, active compounds read low 1.02 | locus YBL061C, strain skt5, active compounds read low 1.01 | locus YBR009C, strain hhf1, active compounds read low 1.01 | locus YBR021W, strain FUR4, active compounds read low 1.01 | locus YBR023C, strain chs3, active compounds read low 1.02 | locus YBR171W, strain sec66, active compounds read low 1.02 | locus YBR229C, strain ROT2, active compounds read low 0.992 | locus YBR231C, strain swc5, active compounds read low 1.01 | locus YBR279W, strain paf1, active compounds read low 1.02 | locus YCL011C, strain gbp2, active compounds read low 1.01 | locus YCL016C, strain dcc1, active compounds read low 1.02 | locus YCL029C, strain bik1, active compounds read low 0.974 | locus YCL061C, strain MRC1, active compounds read low 1.01 | locus YCL069W, strain vba3, active compounds read low 1.02 | locus YCR088W, strain abp1, active compounds read low 1.02 | locus YDL005C, strain med2, active compounds read low 1.02 | locus YDL035C, strain GPR1, active compounds read low 1.01 | locus YDL040C, strain nat1, active compounds read low 1.02 | locus YDL074C, strain BRE1, active compounds read low 1.02 | locus YDL101C, strain DUN1, active compounds read low 0.997 | locus YDL134C, strain PPH21, active compounds read low 0.982 | locus YDL185W, strain tfp1, active compounds read low 0.976 | locus YDL192W, strain arf1, active compounds read low 0.97 | locus YDR001C, strain nth1, active compounds read low 1.02 | locus YDR069C, strain doa4, active compounds read low 1.01 | locus YDR101C, strain arx1, active compounds read low 1.01 | locus YDR137W, strain rgp1, active compounds read low 0.951 | locus YDR150W, strain NUM1, active compounds read low 0.996 | locus YDR159W, strain sac3, active compounds read low 1.01 | locus YDR162C, strain NBP2, active compounds read low 0.983 | locus YDR195W, strain ref2 1.04 | locus YDR297W, strain sur2, active compounds read low 1.02 | locus YDR318W, strain mcm21, active compounds read low 0.977 | locus YDR334W, strain swr1, active compounds read low 1.01 | locus YDR335W, strain msn5, active compounds read low 1.02 | locus YDR388W, active compounds read low 0.981 | locus YDR392W, strain spt3, active compounds read low 0.99 | locus YDR502C, strain sam2, active compounds read low 0.983 | locus YEL037C, strain rad23, active compounds read low 1.01 | locus YEL061C, strain CIN8 (second series), active compounds read low 1.02 | locus YEL061C, strain CIN8, active compounds read low 0.999 | locus YER015W, strain faa2, active compounds read low 1 | locus YER016W, strain bim1, active compounds read low 1.02 | locus YER110C, active compounds read low 0.968 | locus YER111C, strain swi4, active compounds read low 1.01 | locus YER155C, strain BEM2 (second series), active compounds read low 1.02 | locus YER155C, strain BEM2, active compounds read low 0.992 | locus YER167W, strain BCK2, active compounds read low 0.988 | locus YFR010W, strain ubp6, active compounds read low 1.02 | locus YGL078C, strain dbp3, active compounds read low 0.982 | locus YGL086W, strain mad1, active compounds read low 0.989 | locus YGL167C, strain pmr1, active compounds read low 1.01 | locus YGL173C, strain kem1, active compounds read low 1.02 | locus YGL227W, strain vid30, active compounds read low 1.02 | locus YGL240W, strain doc1, active compounds read low 1 | locus YGL248W, strain PDE1, active compounds read low 0.986 | locus YGL253W, strain hxk2, active compounds read low 1.01 | locus YGR078C, strain PAC10, active compounds read low 0.856 | locus YGR135W, strain pre9, active compounds read low 0.953 | locus YGR229C, strain SMI1, active compounds read low 0.983 | locus YGR252W, strain gcn5, active compounds read low 0.956 | locus YHR013C, strain ard1, active compounds read low 1.01 | locus YHR027C, strain rpn1, active compounds read low 1.01 | locus YHR030C, strain SLT2, active compounds read low 0.988 and 1.02 | locus YHR079C, strain IRE1 (second series), active compounds read low 0.986 | locus YHR079C, strain IRE1, active compounds read low 1.02 | locus YHR094C, strain hxt1, active compounds read low 0.982 | locus YHR129C, strain ARP1, active compounds read low 0.989 | locus YHR142W, strain chs7, active compounds read low 1.03 | locus YHR200W, strain rpn10, active compounds read low 0.98 | locus YIL066C, strain RNR3, active compounds read low 0.996 | locus YIL073C, strain SPO22, active compounds read low 0.964 | locus YIL125W, strain kgd1, active compounds read low 0.993 | locus YIR030C, strain dcg1, active compounds read low 0.983 | locus YJL092W, strain hpr5, active compounds read low 1.01 | locus YJL095W, strain BCK1 (second series), active compounds read low 1.02 | locus YJL095W, strain BCK1, active compounds read low 1.01 and 1.06 | locus YJL115W, strain asf1, active compounds read low 1 | locus YJL129C, strain trk1, active compounds read low 1.03 | locus YJL134W, strain LCB3, active compounds read low 0.995 | locus YJL154C, strain vps35, active compounds read low 1.02 | locus YJL164C, strain tpk1, active compounds read low 1.02 | locus YJL166W, strain qcr8, active compounds read low 1.02 | locus YJL168C, strain set2, active compounds read low 0.994 | locus YJL187C, strain SWE1 (second series), active compounds read low 1.01 | locus YJL187C, strain SWE1, active compounds read low 1.01 | locus YJR043C, strain POL32, active compounds read low 0.991 | locus YJR066W, strain TOR1, active compounds read low 0.94
active: locus YEL003W, strain gim4, active compounds read low 0.841
